Read-out in assay [1]: Transforming growth factor beta 1 (TGFb1), TGFB1 (gene 7040)
As to the kind of experiment: BSK_KF3CT_TGFb1: BioMAP Diversity Plus: KF3CT Assay for Transforming growth factor beta 1 (TGFb1) Biomarker Activity (AID 2283072). The settings on record: primary human keratinocytes with fibroblasts; actives raise or lower the signal. In outline:
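KF3CT co-culture (keratinocytes + fibroblasts), 24 h exposure → TGF-b1 ELISA → bidirectional fit, DMSO = baseline. Parallel SRB total-protein staining (0.1% SRB, 10% TCA fixation, 560 nm) for cytotoxicity.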

Read-out in assay [2]: C-C motif chemokine 2 (Homo sapiens) (UniProt P13500)
Description: BSK_KF3CT_MCP1: BioMAP Diversity Plus: KF3CT Assay for Monocyte Chemoattractant Protein 1 (MCP1/CCL2) Biomarker Activity (AID 2283073). The settings on record: primary human keratinocytes with fibroblasts; actives raise or lower the signal. In outline:
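KF3CT skin co-culture (keratinocytes/foreskin fibroblasts), 24 h post-dose; MCP-1 by ELISA; gain/loss of signal fit bidirectionally vs DMSO baseline.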

Read-out in assay [3]: Matrix Metallopeptidase 9 (MMP9), MMP9 (gene 4318)
Description: BSK_KF3CT_MMP9: BioMAP Diversity Plus: KF3CT Assay for Matrix Metallopeptidase 9 (MMP9) Biomarker Activity (AID 2283074).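 For AC50: MMP9 protein level quantified by ELISA in the co-culture.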 The settings on record: primary human keratinocytes with fibroblasts; actives raise or lower the signal. In outline: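 Values come from bidirectional fitting relative to DMSO of MMP-9 levels, which were measured by ELISA. Measurements were taken 24 h after chemical dosing of a keratinocyte and foreskin fibroblast co-culture.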

Read-out in assay [4]: urokinase plasminogen activator (uPA), PLAU (gene 5328)
As to the kind of experiment: BSK_KF3CT_uPA: BioMAP Diversity Plus: KF3CT Assay for urokinase plasminogen activator (uPA) Biomarker Activity (AID 2283075). The settings on record: primary human keratinocytes with fibroblasts; actives raise or lower the signal. In outline: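 Values derive from bidirectional fitting against DMSO controls. Keratinocyte/foreskin fibroblast co-cultures received chemical; 24 h later uPA was detected by ELISA, with SRB total-protein staining in parallel wells for overt cytotoxicity.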

Read-out in assay [5]: CD40, CD40 (gene 958)
Description: BSK_LPS_CD40: BioMAP Diversity Plus: LPS Assay for CD40 Biomarker Activity (AID 2283076). The note with it: primary human HUVEC with PBMC; actives raise or lower the signal. In short, it runs like this:
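ELISA readout of CD40 in HUVEC/PBMC co-culture (BSK_LPS system), 24 h post-dosing; bidirectional curve fit, DMSO baseline; parallel SRB total-protein staining for cytotoxicity.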

Read-out in assay [6]: E-selectin (Homo sapiens) (UniProt P16581)
As to the kind of experiment: BSK_LPS_Eselectin: BioMAP Diversity Plus: LPS Assay for Eselectin Biomarker Activity (AID 2283077). The settings on record: primary human HUVEC with PBMC; actives raise or lower the signal. In outline: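 ELISA readout of E-selectin, 24 h post-dose, HUVEC + PBMC co-culture (LPS system). Gain or loss of signal vs DMSO baseline, bidirectional fit.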

Read-out in assay [7]: Interleukin-8 (IL8), CXCL8 (gene 3576)
As to the kind of experiment: BSK_LPS_IL8: BioMAP Diversity Plus: LPS Assay for Interleukin-8 (IL8) Biomarker Activity (AID 2283078). The settings on record: primary human HUVEC with PBMC; actives raise or lower the signal. In short, it runs like this:
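HUVEC + PBMC co-culture, LPS-activated; test chemicals dosed, IL-8 read by ELISA at 24 h. Bidirectional curve fit vs DMSO baseline (gain or loss of signal).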

Read-out in assay [8]: Interleukin-1 alpha (IL1a), IL1A (gene 3552)
Description: BSK_LPS_IL1a: BioMAP Diversity Plus: LPS Assay for Interleukin-1 alpha (IL1a) Biomarker Activity (AID 2283080). The settings on record: primary human HUVEC with PBMC; actives raise or lower the signal. In outline:
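HUVEC/PBMC co-culture, LPS system; 24 h after dosing; IL-1a by ELISA; gain or loss of signal fitted bidirectionally vs DMSO baseline.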

Read-out in assay [9]: Monocyte Chemoattractant Protein-1 (MCP1), CCL2 (gene 6347)
As to the kind of experiment: BSK_LPS_MCP1: BioMAP Diversity Plus: LPS Assay for Monocyte Chemoattractant Protein-1 (MCP1) Biomarker Activity (AID 2283081).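 For AC50: secreted MCP-1 protein quantified by ELISA in culture supernatant.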 The note with it: primary human HUVEC with PBMC; actives raise or lower the signal. In outline: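 ELISA read-out of MCP-1 after 24 h chemical dosing of a human umbilical vein endothelial cell/peripheral blood mononuclear cell co-culture stimulated with LPS. Gain or loss of signal fitted relative to DMSO controls.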

The nature of assay [10]: BSK_LPS_SRB: Viability Assessment in the BioMAP Diversity Plus: LPS Assay (AID 2283079).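 Note: total protein by sulforhodamine B absorbance as a cytotoxicity measure; measured one day after compound addition; fitted in both directions against DMSO so loss or gain of signal counts.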 The note with it: primary human HUVEC with PBMC. In outline:
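HUVEC + PBMC co-culture, LPS-stimulated; compound 24 h. 10% TCA fix, 0.1% SRB stain, A560. Bidirectional fit vs DMSO.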

Consider 14 compounds from PubChem BioAssay (EPA / NIEHS).

The source made the active and inactive calls. Rule for the calls: active = hit-call score of the fitted dose curve at least 0.9, where 1 is the maximum; inactive = score below 0.9.

Chain of E-selectin (Homo sapiens) (P16581 whole entry, looked up): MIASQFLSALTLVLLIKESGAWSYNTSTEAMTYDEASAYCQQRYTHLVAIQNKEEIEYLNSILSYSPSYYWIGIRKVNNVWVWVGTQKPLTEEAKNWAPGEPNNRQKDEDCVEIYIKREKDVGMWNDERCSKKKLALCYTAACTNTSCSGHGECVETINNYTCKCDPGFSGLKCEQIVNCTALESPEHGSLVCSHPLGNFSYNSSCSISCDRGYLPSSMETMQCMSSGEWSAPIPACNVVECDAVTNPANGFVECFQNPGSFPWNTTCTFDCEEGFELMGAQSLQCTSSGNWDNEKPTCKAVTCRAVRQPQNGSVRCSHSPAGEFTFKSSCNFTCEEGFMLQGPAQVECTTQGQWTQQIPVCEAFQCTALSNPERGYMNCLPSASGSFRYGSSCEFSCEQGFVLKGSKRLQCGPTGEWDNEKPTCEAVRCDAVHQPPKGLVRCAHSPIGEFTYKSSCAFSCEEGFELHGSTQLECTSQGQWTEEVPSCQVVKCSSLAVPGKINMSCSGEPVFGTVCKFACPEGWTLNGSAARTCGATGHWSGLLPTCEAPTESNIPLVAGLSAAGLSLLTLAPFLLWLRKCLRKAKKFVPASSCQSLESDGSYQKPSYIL

As to `CC(C)OC(=O)Nc1cccc(Cl)c1`, the result in [1], in assay [2], in assay [3], in assay [4], in [5] and in assay [6] was inactive. Further, the result in assay [7], in [8] and in assay [9] was inactive.
With `CNC(=O)/C=C(\C)OP(=O)(OC)OC`, the outcome in assay [1], in assay [2], in [3], in assay [4], in assay [5] and in [6] was inactive. The outcome in assay [7], in assay [8] and in assay [9] was inactive.
Regarding `CN1CSC(=S)N(C)C1`, the result in [1], in assay [2], in [4] and in assay [5] was inactive. Moreover, the AC50 in assay [3] is 14.4 µM (active); in assay [6] it was 19 µM (active); in assay [7], 13 µM (active); in [8], 12.8 µM (active); in [9] it was 11.9 µM (active).
Regarding `OCCOc1ccccc1`, the result in assay [1], in [2], in assay [3], in assay [4], in assay [5] and in assay [6] was inactive. The result in assay [7], in assay [8] and in assay [9] was inactive.
Regarding `COC(=O)c1ccccc1S(=O)(=O)NC(=O)N(C)c1nc(C)nc(OC)n1`, the result in [1], in assay [2], in assay [3], in assay [4], in assay [5] and in assay [6] was inactive. For the same compound, the outcome in [7], in assay [8] and in [9] was inactive.
With `CC1(c2ccc(Oc3ccccc3)cc2)OC(=O)N(Nc2ccccc2)C1=O` (configuration not stated), the result in assay [1], in [2], in [3], in [4] and in [8] was inactive. Also, the AC50 was 24.1 µM (active) in [5], 20 µM (active) in assay [6], 20 µM (active) in [7] and 29.5 µM (active) in assay [9].
Turning to `Oc1ccc(Cl)cc1Cc1ccccc1`, the AC50 in [5] is 21.1 µM (active) [middle of 7 runs]; in assay [6], 31.3 µM (active) [middle of 6 runs]; in [7], 35.3 µM (active) [middle of 7 runs]; in assay [10], 29.3 µM (active) [middle of 7 runs]; in assay [8], 31.8 µM (active) [middle of 6 runs]; in assay [9] it was 32.5 µM (active) [middle of 7 runs].
On to `O=C(NC(=O)c1c(F)cccc1F)Nc1ccc(OC(F)(F)C(F)OC(F)(F)F)c(Cl)c1` (configuration not stated), for which the result in assay [1], in assay [2], in assay [3], in assay [4], in assay [5] and in assay [6] was inactive. The outcome in assay [7], in assay [8] and in assay [9] was inactive.
For `CC[C@H](C)[C@H]1O[C@]2(C=C[C@@H]1C)C[C@@H]1C[C@@H](C/C=C(\C)[C@@H](O[C@H]3C[C@H](OC)[C@@H](O[C@H]4C[C@H](OC)[C@@H](O)[C@H](C)O4)[C@H](C)O3)[C@@H](C)/C=C/C=C3\CO[C@@H]4[C@H](O)C(C)=C[C@@H](C(=O)O1)[C@]34O)O2` (tested in a mixture with another compound), the AC50 in assay [1] was 31.7 µM (active); in assay [2], 7.59 µM (active); in [3], 5.77 µM (active); in assay [4], 15.5 µM (active); in [5] it was 6.65 µM (active); in assay [6] it was 9.62 µM (active). Also, the AC50 in assay [7] was 5.94 µM (active); in assay [8], 6.51 µM (active); in [9], 8.83 µM (active).
Take `COC(=O)c1ccccc1S(=O)(=O)NC(=O)Nc1nc(C)nc(OC)n1`: the outcome in assay [1], in assay [2], in [3], in assay [4], in assay [5] and in assay [6] was inactive. Further, the outcome in assay [7], in [8] and in assay [9] was inactive.
As to `CCCN(CCOc1c(Cl)cc(Cl)cc1Cl)C(=O)n1ccnc1`, the outcome in assay [1], in [2], in [3], in assay [4], in [6] and in [7] was inactive. Moreover, the result in assay [8] and in assay [9] was inactive. Further, in assay [5], the AC50 is 20 µM (active).
Consider `O=S1OCC2C(CO1)C1(Cl)C(Cl)=C(Cl)C2(Cl)C1(Cl)Cl` (configuration not stated), for which the result in assay [1] was inactive. Moreover, the AC50 in assay [3] was 15.9 µM (active); in assay [4], 30.9 µM (active); in [5] it was 29.2 µM (active); in assay [6], 30.9 µM (active); in assay [7], 33.5 µM (active); in assay [8] it was 16.3 µM (active). Moreover, the AC50 in [9] is 34.9 µM (active).
For `COc1nn(CSP(=S)(OC)OC)c(=O)s1`, the outcome in assay [1], in [2], in assay [3], in [4], in assay [5] and in assay [7] was inactive. Moreover, the result in [8] and in assay [9] was inactive. Moreover, in assay [6], the AC50 is 4.79 µM (active).
Consider `CC1(C)C(C=C(Cl)Cl)C1C(=O)OC(C#N)c1ccc(F)c(Oc2ccccc2)c1` (configuration not stated), for which the result in [1], in assay [2], in assay [3], in [4], in assay [5] and in [6] was inactive. Moreover, the outcome in assay [8] and in assay [9] was inactive. In addition, the AC50 in [7] was 20 µM (active).
